Out of some 100,000 compounds screened, about 4,200 (4.2%) were called active. Many of the other results were omitted from the sample, so actives are more common in it than they were. Unmarked numbers belong to inactive results.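 The calls were made as follows: active = single-dose well whose peak fluorescence ratio is a statistical outlier from its plate by either plate-standardised score or position-corrected B-score; inactive = the rest.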

Chain of Voltage-dependent T-type calcium channel subunit alpha-1H (Homo sapiens) (O95180 whole entry, looked up): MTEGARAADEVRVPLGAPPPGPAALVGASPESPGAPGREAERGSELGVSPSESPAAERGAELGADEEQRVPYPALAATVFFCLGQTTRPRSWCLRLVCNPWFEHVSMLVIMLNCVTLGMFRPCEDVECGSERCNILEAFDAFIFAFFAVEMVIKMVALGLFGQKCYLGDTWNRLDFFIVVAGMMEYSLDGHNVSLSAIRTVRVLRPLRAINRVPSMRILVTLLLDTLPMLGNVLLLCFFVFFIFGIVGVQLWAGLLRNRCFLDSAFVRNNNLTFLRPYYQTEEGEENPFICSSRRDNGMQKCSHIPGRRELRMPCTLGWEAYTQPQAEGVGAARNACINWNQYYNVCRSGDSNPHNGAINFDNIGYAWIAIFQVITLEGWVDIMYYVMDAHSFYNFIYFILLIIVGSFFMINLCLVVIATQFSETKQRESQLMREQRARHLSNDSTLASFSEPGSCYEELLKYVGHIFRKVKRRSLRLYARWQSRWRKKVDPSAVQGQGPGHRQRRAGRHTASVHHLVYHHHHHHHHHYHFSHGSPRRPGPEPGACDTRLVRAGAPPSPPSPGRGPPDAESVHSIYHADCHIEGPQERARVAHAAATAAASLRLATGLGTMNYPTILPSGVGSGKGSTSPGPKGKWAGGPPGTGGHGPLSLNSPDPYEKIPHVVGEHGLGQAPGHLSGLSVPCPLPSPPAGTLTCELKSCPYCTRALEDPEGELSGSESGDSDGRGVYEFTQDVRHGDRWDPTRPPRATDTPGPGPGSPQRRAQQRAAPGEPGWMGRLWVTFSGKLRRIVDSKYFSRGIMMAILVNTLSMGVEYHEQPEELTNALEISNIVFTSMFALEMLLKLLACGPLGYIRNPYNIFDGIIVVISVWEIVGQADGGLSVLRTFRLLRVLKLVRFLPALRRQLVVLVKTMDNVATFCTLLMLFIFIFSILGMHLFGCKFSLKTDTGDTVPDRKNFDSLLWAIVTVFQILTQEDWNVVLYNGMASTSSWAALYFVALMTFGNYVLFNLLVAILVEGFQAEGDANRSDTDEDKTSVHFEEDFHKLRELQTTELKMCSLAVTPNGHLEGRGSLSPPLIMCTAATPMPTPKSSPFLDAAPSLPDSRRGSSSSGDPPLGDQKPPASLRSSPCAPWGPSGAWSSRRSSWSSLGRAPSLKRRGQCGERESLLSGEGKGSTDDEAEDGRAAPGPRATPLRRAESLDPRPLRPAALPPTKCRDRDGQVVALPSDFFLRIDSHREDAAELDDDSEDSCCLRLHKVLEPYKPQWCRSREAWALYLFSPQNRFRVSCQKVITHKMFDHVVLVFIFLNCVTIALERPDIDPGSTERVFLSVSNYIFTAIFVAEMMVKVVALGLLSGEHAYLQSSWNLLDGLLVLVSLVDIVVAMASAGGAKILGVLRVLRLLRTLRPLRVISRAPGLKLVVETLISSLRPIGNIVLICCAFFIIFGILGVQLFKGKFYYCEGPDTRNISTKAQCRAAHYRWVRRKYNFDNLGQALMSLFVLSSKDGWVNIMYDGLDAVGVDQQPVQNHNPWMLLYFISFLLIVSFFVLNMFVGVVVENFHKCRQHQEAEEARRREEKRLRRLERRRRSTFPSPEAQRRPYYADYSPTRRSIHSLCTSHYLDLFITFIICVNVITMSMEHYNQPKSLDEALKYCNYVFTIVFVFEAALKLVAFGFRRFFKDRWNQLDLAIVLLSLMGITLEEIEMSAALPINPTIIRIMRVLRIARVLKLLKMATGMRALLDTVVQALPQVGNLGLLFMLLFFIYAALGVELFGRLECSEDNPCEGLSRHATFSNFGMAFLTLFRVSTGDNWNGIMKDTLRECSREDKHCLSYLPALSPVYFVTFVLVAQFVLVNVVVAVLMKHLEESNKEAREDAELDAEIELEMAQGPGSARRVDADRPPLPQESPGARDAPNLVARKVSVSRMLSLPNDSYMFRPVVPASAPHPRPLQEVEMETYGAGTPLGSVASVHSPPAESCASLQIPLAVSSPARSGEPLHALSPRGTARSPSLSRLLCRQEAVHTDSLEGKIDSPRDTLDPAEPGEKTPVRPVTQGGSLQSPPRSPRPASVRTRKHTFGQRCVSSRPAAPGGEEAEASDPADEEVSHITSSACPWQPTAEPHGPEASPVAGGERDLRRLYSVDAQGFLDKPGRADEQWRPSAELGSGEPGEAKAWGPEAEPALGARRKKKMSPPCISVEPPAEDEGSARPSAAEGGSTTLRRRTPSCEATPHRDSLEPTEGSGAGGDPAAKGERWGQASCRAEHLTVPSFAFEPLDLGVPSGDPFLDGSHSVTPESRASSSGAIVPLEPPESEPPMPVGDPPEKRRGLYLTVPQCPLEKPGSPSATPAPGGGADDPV

This test addresses Voltage-dependent T-type calcium channel subunit alpha-1H (Homo sapiens) (UniProt O95180). Description: Cav3.2 calcium influx blockers – cell-based, Fluo-4 calcium fluorescence, FDSS, MLSMR library, primary screen (AID 449739). The settings on record: Cav3.2-expressing cells, at 10 µM, active compounds read low.
As to `COc1ccc(Cl)cc1NC(=O)c1oc(C)nc1C`, the B-score was -0.339.
For `O=c1[nH]snc1-c1c(Cl)cccc1Cl` the value was 0.688.
For the compound `O=C(NC(Nc1nc2ccc([N+](=O)[O-])cc2s1)(C(F)(F)F)C(F)(F)F)c1ccccc1`, the B-score is -8.17 (active).
In the case of `Cc1ccc(SCCN2C(=O)NC(C)(C)C2=O)cc1`, the B-score is 0.269.
For `C/C=C(/C)C(=O)O[C@@H]1c2cc3c(c4c2[C@@]2(CO4)C(=O)C(OC)=C(OC)C=C2C[C@@H](C)[C@H]1C)OCO3` the value was -0.0512; for `CCCCN1C(N)=NC[C@@H]1Cc1ccccc1`, -0.563; for `Cc1cc2nc(C)n(CCCNC(=O)Nc3ccccc3)c2cc1C`, -1.52.
For `COc1cc(/C=N/O)cc(Br)c1OS(=O)(=O)c1ccc(C)cc1` the value was -2.65; for `O=C1CC2(CCCC2)Oc2ccc(Cl)cc21`, -0.0281.
For `CC(C)(C)NS(=O)(=O)c1ccc(NC(=O)NC2CCCCC2)cc1` the value was -0.833.
In the case of `Cc1n[nH]c(=S)n1/N=C/c1ccc(Br)o1`, the B-score is 0.825.
To `COc1ccccc1NC(=O)CSc1nnc(Cn2nnc(-c3ccccc3)n2)n1-c1ccccc1` belongs -7.2 (active); to `COC/C=C/C1=CC2=CC(=O)C(C)(OC(=O)CCC(=O)OC)C(=O)C2=CO1` (centres undefined), -0.853.
To `CCOC(=O)C1C(=O)NCC1c1ccccc1` (centres undefined) belongs 0.378; to `COC(C[C@H](O)CC(=O)COCc1ccccc1)OC`, 0.759; to `CCOc1ccc(C(C)C)cc1S(=O)(=O)n1nc(C)cc1C`, -4.23 (active).
For the compound `CS(=O)(=O)n1nc(-c2ccccc2)nc1NCc1ccco1`, the B-score was 0.406.
`O=C(/C=C\NCC(=O)c1ccccc1)c1ccccc1`: the B-score was 0.368.
For `COC(=O)CCCC1=CC2=CC(=O)C(C)(OC(=O)c3cccs3)C(=O)C2=CN1c1cccc(C#N)c1` (centres undefined) the value was 0.181; for `CC1=CC(C)(C)Nc2ccc(OC(=O)C(Cc3ccccc3)N3C(=O)C4CCCCC4C3=O)cc21` (centres undefined), -5.23 (active); for `COc1ccc(C(F)(F)F)cc1N/C=C\c1nnnn1-c1ccc(C)cc1`, -3.02.
`Cc1ccccc1OC/C(O)=C(\C#N)c1nc2ccccc2[nH]1`: the B-score was -0.71.
On to `C#CCN(N(C)c1ncc(C(F)(F)F)cc1Cl)S(=O)(=O)c1ccc2ccccc2c1`, for which the B-score is -1.26.
In the case of `CS(=O)(=O)N(CC(=O)N1CCN(Cc2ccc3c(c2)OCO3)CC1)c1ccc2c(c1)OCO2`, the B-score is 1.42.
To `CCOc1ccc(NC(=O)CC2C(=O)N(c3ccccc3)C(=O)N2CCOC)cc1` (centres undefined) belongs 0.221; to `CCOc1ccc(Nc2nc(Cc3nnc(SCC(=O)NC4CCCC4)n3C)cs2)cc1`, -0.148.
For `C=CCn1c(SCc2c(C(=O)OC)sc(N)c2C(=O)OC)nnc1-c1ccc(Cl)cc1` the value was -3.5 (active); for `COc1ccc(NC(=O)CC2COc3ccccc3O2)c(OC)c1` (centres undefined), -0.874.
For `CCN(CC)C(=O)CN(c1cccc(OC)c1)S(=O)(=O)c1ccc(C)cc1` the value was 0.247; for `Cc1cccc2cc(C#N)c(N3CCCC3)nc12`, -0.395.
Turning to `CCCN(CCC)C(=O)C1c2ccccc2Oc2ccccc21`, the B-score was -4.57 (active).
With `COC(=O)Cn1c2ccc(C)cc2c2nc(C)sc21`, the B-score is 1.71.
To `CC1=C(N2CCN(c3ncccn3)CC2)CCC1=O` belongs 0.282.
For `ONC(=Nc1ccc(Cl)cc1)c1ccccc1Cl`, the B-score is -1.41.
On to `Cc1nc(C)c(-c2csc(NCCc3ccccc3)n2)s1`, for which the B-score is -6.45 (active).
For `CCCCOC(=O)c1ccc(N2C(=O)CC(N3CCN(C/C=C/c4ccccc4)CC3)C2=O)cc1` (centres undefined), the B-score was -6.05 (active).
For `COC(=O)c1cn(CC(=O)NCc2cccs2)c2ccccc12` the value was -0.599; for `O=C1C(=O)N(CCN2CCOCC2)C(c2ccccn2)/C1=C(/O)c1ccc(Cl)cc1` (centres undefined), -0.156; for `Cc1cc(C)cc(OCC(=O)NNC(=O)c2cc3ccccc3oc2=O)c1`, 0.0296.
For `CCCCC1=CC2=CC(=O)C(C)(OC(=O)CC)C(=O)C2=CN1CCCOC(C)C` (centres undefined) the value was 0.761; for `c1ccc(-c2ccnc3nc(-n4cccc4)nn23)cc1`, 0.354.
To `CCNC(=S)N1CCN(C(=O)c2ccco2)CC1` belongs -0.0983; to `COc1cccc(N(CC(=O)NC2CCCC2)C(=O)Cn2nnc(-c3ccc(C)cc3)n2)c1`, -4.56 (active).
Consider `O=C1c2ccccc2S(=O)(=O)c2cc(N3CCN(c4ccccn4)CC3)ccc21`, for which the B-score is 0.804.
For `CCOc1ccc(C(=O)Nc2cc(OC)ccc2OC)cc1` the value was -0.483; for `Cc1ccc(-c2nc3ccccc3[nH]2)cc1NC(=O)c1sc2ccccc2c1Cl`, -3.3.
For `C/C=C\C=C\C(=O)N1CC2(CC(c3cccc(NC(=O)/C(C)=C\C)c3)=NO2)C[C@H]1C(N)=O` (some centres undefined) the value was 0.133.
Consider `CCO[C@H]1OC(C(=O)NCc2ccccc2)=C[C@@H](c2coc3ccccc3c2=O)[C@@H]1CCCO`, for which the B-score is 0.119.
For `O=C(NCc1ccco1)c1ccc(CS(=O)(=O)Cc2ccc(F)cc2)o1` the value was 1.27; for `CCN1CCN(CCCCOc2ccccc2F)CC1`, 0.893.
For `CCn1c(CSc2ncccn2)nnc1SCC(=O)N1c2ccccc2CC1C` (centres undefined) the value was 0.0736; for `O=C(CC(O)(C(F)(F)F)C(F)(F)F)Nc1ccc(Cl)c(Cl)c1`, -6.32 (active); for `c1ccc(-n2nnnc2NC2CCCCCC2)cc1`, 0.00228.
For the compound `CCCC(=O)NC(Nc1ccccc1OC)C(Cl)(Cl)Cl` (centres undefined), the B-score is 0.143.
For `CC1CCN(C(NC(=O)c2ccco2)C(=O)c2ccccc2)CC1` (centres undefined) the value was -1.33; for `Cn1c(Cc2cccc3ccccc23)nnc1SCC(=O)N1CCN(c2cccc(Cl)c2)CC1`, -6.61 (active); for `C/C(=N\NS(=O)(=O)c1cccc([N+](=O)[O-])c1)c1cc2ccccc2o1`, -0.824.
In the case of `COc1ccccc1NC(=O)CSc1nnc(Cc2cccn2C)n1-c1ccc(F)cc1`, the B-score was -2.37.
To `Nn1c(SCC(=O)NC(=O)NC2CCCC2)nnc1-c1ccccc1F` belongs 0.0138; to `Cc1ccccc1-c1nc(CS(=O)(=O)CC(=O)N2CCc3ccccc3C2)c(C)o1`, -4.63 (active).
For `Cc1ccc(-c2nn(-c3ccccc3)cc2/C=N/NC(=O)c2ccc3c(c2)OCO3)cc1` the value was -3.75; for `CC(=O)c1nn(-c2cccc(Br)c2)cc1C(=O)c1cccc2ccccc12`, -4.57 (active).
For `Cc1nnc(NC(=O)Nc2ccc(Cl)c(Cl)c2)s1`, the B-score is -0.569.
For `O=C(COc1ncnc2c(Cl)cc(Cl)cc12)N1CCN(S(=O)(=O)c2ccccc2)CC1` the value was 0.727.
To `COc1ccc(C(C(O)C(=O)c2c[nH]c3ccccc23)N2CCN(c3ccccc3)CC2)cc1` (centres undefined) belongs -6.38 (active).
For `C#CCOCCOCCOCCNc1nc(N2CCN(C(=O)[C@H](Cc3ccc(O)cc3)n3cc(C(N)CC(C)C)nn3)CC2)nc(N2CCN(C(=O)[C@H](CCC(=O)O)n3cc(C(N)[C@H](C)CC)nn3)CC2)n1` (some centres undefined) the value was -0.0524; for `O=C(CN1CCN(CC(=O)Nc2ccc3c(c2)OCO3)CC1)Nc1ccc(F)cc1`, 2.27; for `NC(N)=NCCCc1cn(CC(=O)N2CCNCC2)nn1`, 0.0996.
In the case of `COC(=O)COc1cccc2c(=O)n(CC(=O)NCCc3ccc(OC)c(OC)c3)ccc12`, the B-score is 1.52.
Take `COC(C/C=C/C(=O)[C@@H](C)OCc1ccccc1)OC`: the B-score is -1.65.
For `CCOc1ccc(N(CC(=O)OC)S(=O)(=O)c2c(C)noc2C)cc1` the value was -5.9 (active); for `CCC(C)[C@@H](C(=O)N1CCNCC1)n1cc(CCCCN)nn1` (some centres undefined), 0.219; for `CCCCCCCCOC1OC(CO)C(O)C(O)C1NC(C)=O` (centres undefined), 0.195.
To `COc1ccc(COCCN2CCN(S(=O)(=O)c3ccccc3)CCC2=O)cc1` belongs -0.361.
For `Cc1[nH]n(-c2ccc(Cl)cc2)c(=O)c1/C=N/n1c(C)nc2ccccc2c1=O` the value was -2.58; for `CN(C)/C=C(\C#N)C(=O)c1cccnc1Oc1ccc(F)cc1F`, 0.526; for `N#Cc1ccc(Oc2cc(C(F)(F)F)nc(-c3ccccn3)n2)cc1`, -0.0658.
In the case of `CCCCNC(=O)C(=O)c1ccccc1NC(C)=O`, the B-score was 0.725.
With `Cc1ccc(C)c(NC(=O)CSc2nnc(Cc3cccn3C)n2-c2ccc(F)cc2)c1`, the B-score is -2.84.
For `CC1(c2nnc(-c3ccncc3)o2)CC(c2cccnc2)=NO1` (centres undefined) the value was 0.534.
In the case of `Cc1cc([N+](=O)[O-])c(NC2CCCCC2)c([N+](=O)[O-])c1`, the B-score was -0.266.
With `O=C(c1ccccc1)c1cccn1CC(=O)N1CCN(c2ccc(F)cc2)CC1`, the B-score is -6.62 (active).
For `Cc1cc(C)cc(NC(=O)c2cccc(NC(=O)C3C4CC5OC(=O)C3C5C4)c2)c1` (centres undefined) the value was -0.673.
Consider `C#CCO[C@@H]1C[C@H](n2cnc3c(=O)[nH]c(NC(=O)C(C)C)nc32)O[C@@H]1CO`, for which the B-score was 0.0144.
To `O=C(CN1CCN(c2ccccn2)CC1)NC1CCCCC1` belongs 0.646; to `CSc1nsc(SC)c1NC(=O)OC1CCCCC1`, -4.23 (active); to `COc1ccc(NC(=O)c2cccc(NC(=O)c3ccco3)c2)c(OC)c1`, -2.2.
To `COC(=O)C(CC(=O)Nc1cc(C)ccc1C)Nc1ccccc1OC` (centres undefined) belongs -0.376.
To `COCCN1C(=O)N[C@@H](CCc2ccccc2)[C@H](C(C)=O)[C@H]1C` belongs 0.713.

(Values after PubChem BioAssay AID449739 (Vanderbilt High Throughput Screening Facility, 2010).)
